The record followed here is PubChem BioAssay AID1852 (Sanford-Burnham Center for Chemical Genomics, 2009).

About 1,100 (44%) of roughly 2,500 compounds were called active. The set was probably picked from earlier hits. The list shows a part of the results. A number with no mark means an inactive call.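 Rule for the calls: active = inhibition above 50% at 4 µM in the single-point screen; inactive = inhibition of 50% or less.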

The assay can be described thus: TNF-a-driven NF-kB reporter inhibitors, primary screen, selectivity assay for NOD1/NOD2 signaling inhibitor project, cell-based, HEK293T NF-kB-Luc, luminescence (AID 1852). The conditions noted are these: TNF-a induced, 14 h, at 4 µM, stronger effect = higher value.
What is called inhibition is the relative decrease from the control value, in per cent. As for `COc1ccc(C(=O)Nc2ccc(-c3ccc(C)o3)cc2)cc1S(=O)(=O)N1CCOCC1`, the inhibition is 66.1% (active).

With `O=[N+]([O-])c1ccc(O)c(/C=N/Nc2ccccc2[N+](=O)[O-])c1`, the inhibition is 69.5% (active).

In the case of `C=CC[n+]1c(-c2ccc(Cl)cc2Cl)csc1Nc1ccc(NC(C)=O)cc1`, the inhibition was 64% (active).

Consider `N=C1SCC(=O)N1c1ncc(Cc2ccc(F)cc2)s1`, for which the inhibition is 109% (active).

As for `O=C(Nc1nnc(-c2ccc3c(c2)CCCC3)o1)c1ccccc1Cl`, the inhibition was 106% (active).

As for `Cc1ccc(C)c(NC(=O)c2ccccc2NS(=O)(=O)c2cc([N+](=O)[O-])ccc2C)c1`, the inhibition was 75.8% (active).

Regarding `COc1ccccc1C1/C(=C(/O)c2ccc(OC(C)C)cc2)C(=O)C(=O)N1c1cc(C)on1` (stereo not given), the inhibition was 35.4%.

As for `O=C(Nc1ccc(F)cc1)c1ccc(CN2CCc3ccccc3C2)cc1`, the inhibition is 87.4% (active).

Consider `CC(=O)c1c(C)[nH]c(C(=O)OCC(=O)Nc2ccc(C)cc2[N+](=O)[O-])c1C`, for which the inhibition was 79.4% (active).

As to `COc1ccc(CCNC(=S)N2CCC(Cc3ccccc3)CC2)cc1OC`, the inhibition was 47.4%.

As to `O=C(Nc1ccc(Oc2cccc(C(F)(F)F)c2)nc1)c1cccs1`, the inhibition was 49.2%.

As to `Cc1cccc(CS(=O)(=O)c2ncc(Cl)c(C(=O)Nc3ccc(F)cc3)n2)c1`, the inhibition was 43%.

On to `Cc1nc(N2CCN(C(=O)COc3ccccc3)CC2)c2c(C)c(C)sc2n1`, for which the inhibition is 23.4%.

With `Cc1ccc(C(=O)N/N=C/c2ccc([N+](=O)[O-])s2)cc1`, the inhibition was 66.9% (active).

In the case of `O=C1NC(=S)S/C1=C\c1cc2ccccc2nc1N1CCCCC1`, the inhibition is 42%.

As to `Cc1cc(C(=O)NC2CCCc3c2cnn3-c2ccc(C)c(C)c2)n(C)n1` (stereo not given), the inhibition was 74.6% (active).

Turning to `O=C(Nc1ccc2nc3n(c(=O)c2c1)CCCCC3)c1c(F)ccc([N+](=O)[O-])c1F`, the inhibition is 94.6% (active).

In the case of `Oc1c(C(c2ccc(Cl)cc2)N2CCCC2)cc(Cl)c2cccnc12` (stereo not given), the inhibition is 20%.

In the case of `NC(=O)c1nsc(C(=O)N(c2ccccc2)C(C(=O)NCc2ccc(F)cc2)c2ccco2)c1N` (stereo not given), the inhibition is -11.7%.

In the case of `COc1ccc(Br)cc1/C=C/C(=O)c1ccc(NC(C)=O)cc1`, the inhibition is 94.8% (active).

As for `CCCCCCCCn1c2c(c(=N)c3ccccc31)CCC2`, the inhibition is 74.7% (active).

For the compound `O=C1NC(=O)/C(=C/c2ccccc2Oc2ccc(Cl)cc2)S1`, the inhibition was -26.6%.

Consider `Cn1c2c(c(=O)n(C)c1=O)C(C(F)(F)F)(C(F)(F)F)N=C(c1ccc(Cl)cc1)N2`, for which the inhibition was 73.2% (active).

Take `CC(=O)c1ccc(Nc2nc3ccccc3nc2NS(=O)(=O)c2cccs2)cc1`: the inhibition was 12.2%.

For the compound `COc1ccc(O)c(CNn2c(-c3ccc(Br)cc3)nc3ccccc3c2=O)c1`, the inhibition was 12.6%.

For the compound `O=C(CSc1nc2ccccc2c(=O)[nH]1)Nc1ccccc1C(F)(F)F`, the inhibition was 21.5%.

For `CCCC1/C(=N/O)CC(c2ccccc2)NC1c1ccccc1` (stereo not given), the inhibition was 31.6%.

Take `Cc1cc(C)cc(NC(=O)/C=C/c2ccc([N+](=O)[O-])s2)c1`: the inhibition was -10.2%.

As to `c1ccc(CCCNc2ncccn2)cc1`, the inhibition is 19%.

Turning to `CC(C)c1ccc(-c2nnn(CCC(=O)O)n2)cc1`, the inhibition is 49.4%.

Turning to `CC1CCc2c(sc(NC(=O)/C=C/c3cccs3)c2C(=O)O)C1` (stereo not given), the inhibition was 31.1%.

As for `Cc1cc(Cl)ccc1OCC(=O)Nc1ccccc1NS(=O)(=O)c1cccs1`, the inhibition was 21.7%.

In the case of `Cc1ccc(NC(=O)CSc2nn(-c3ccccc3)c(=S)s2)cc1S(=O)(=O)N(C)C`, the inhibition is 72.3% (active).

As for `CCOc1ccc(/C=C2/Sc3ccc(C(=O)N4CCOCC4)cc3N(C)C2=O)cc1OC`, the inhibition is 54.9% (active).

As to `CCN1/C(=C/c2ccc3cc(C)ccc3[n+]2CC)Sc2cc(C)ccc21`, the inhibition was 48.9%.

As to `CC1Cc2ccccc2N1S(=O)(=O)c1cccc(C(=O)N2CCN(c3ncccn3)CC2)c1` (stereo not given), the inhibition is 58.4% (active).

Take `O=C(NC(=S)N1CCN(c2ccc(Cl)cc2[N+](=O)[O-])CC1)c1cccs1`: the inhibition is 53.9% (active).

On to `COc1ccc(C(C(=O)NC2CCCCC2)N(C(=O)CCl)c2ccc(Cl)cc2)cc1` (stereo not given), for which the inhibition is 20.4%.

For `Cc1ccc(CNC(=O)[C@H](C)[C@H]2C[C@]2(C)[C@H](NC(=O)OCc2ccccc2)c2ccccc2)o1`, the inhibition was 1.6%.

Consider `COc1ccc(NC(=O)c2cc(-c3ccco3)nc3ccccc23)cc1S(=O)(=O)N1CCOCC1`, for which the inhibition is 45.6%.

Turning to `Cc1ccc(NC(=O)CN(c2ccc(Cl)cc2)S(=O)(=O)c2cc([N+](=O)[O-])ccc2Cl)c(C)c1`, the inhibition is -17.7%.

Consider `Cc1nc(N2CCC(C(N)=O)CC2)c2c(-c3cccs3)csc2n1`, for which the inhibition was 57.4% (active).

Regarding `NC(=O)c1ccc(N2CCN(S(=O)(=O)c3ccccc3)CC2)c([N+](=O)[O-])c1`, the inhibition is 5.1%.

Take `COc1ccc(CNC(=O)c2cc3c(C)nc4ccccc4c3o2)c(OC)c1`: the inhibition is 62.8% (active).

Turning to `COc1cc(/C=C(/C(=O)c2cccs2)c2nc3ccccc3[nH]2)ccc1O`, the inhibition was 31.5%.

Consider `Cc1ccccc1N(Cc1cc(=O)[nH]c2ccccc12)C(=O)CCl`, for which the inhibition was 105% (active).

As for `CC(=O)c1c(C)[nH]c(C(=O)Nc2nc(-c3ccc(-c4ccccc4)cc3)cs2)c1C`, the inhibition is -7.7%.

Consider `C=CS(=O)(=O)c1ccc(Oc2ccc(S(=O)(=O)C=C)cc2)cc1`, for which the inhibition was 103% (active).

In the case of `O=C(CN1C(=O)c2cccnc2Oc2ccc(Cl)cc21)NCCCc1ccccc1`, the inhibition was 12%.

Consider `CCc1ccc(S(=O)(=O)/N=C2\C=C(Nc3cccc(C(=O)O)c3)C(=O)c3ccccc32)cc1`, for which the inhibition is 107% (active).

For the compound `COc1cccc(Cn2c(NCc3cccnc3)nc3c2c(=O)n(C)c(=O)n3C)c1`, the inhibition was 37.8%.

With `Cc1cc(Br)ccc1NC(=O)CNC(=O)Cn1ncc(Cl)c(Cl)c1=O`, the inhibition is 94.4% (active).

In the case of `CC(NC(=S)NC1CCCCC1)c1ccc(C(C)(C)C)cc1` (stereo not given), the inhibition was 9.1%.

As to `COc1cc(OC)cc(-c2cc3nc(C)c(CCC(=O)O)c(C)n3n2)c1`, the inhibition is 85.7% (active).

For the compound `Brc1ccc2ncnc(NCc3ccco3)c2c1`, the inhibition is 60.4% (active).

For the compound `CCN1/C(=C/c2ccc3ccccc3[n+]2CC)C=Cc2ccccc21`, the inhibition is 67.3% (active).

On to `c1ccc(CNc2ncnc3ccccc23)cc1`, for which the inhibition was 65.6% (active).

In the case of `CC1=C(C(=O)OCc2ccc3c(c2)OCO3)C(c2ccc(Cl)cc2)NC(=O)N1` (stereo not given), the inhibition is 102% (active).

As to `COc1ccccc1-c1cc(C(F)(F)F)nc(S(C)(=O)=O)n1`, the inhibition was 68.8% (active).

Consider `CC(C)(C)C(=O)Nc1ccc(NC(=O)c2ccco2)nc1`, for which the inhibition was 98.2% (active).

For the compound `CCCOC(=O)c1[nH]c2c(c1C)C(=O)CC(c1cc(OC)c(OC)c(OC)c1)C2` (stereo not given), the inhibition is 40.2%.

In the case of `Cc1cc(C(=O)CCl)c(C)n1CCc1ccc(Cl)cc1`, the inhibition was 21.1%.

For the compound `O=C(O)c1ccc(N/N=C/c2ccc3nccnc3c2)cc1`, the inhibition was 48.6%.

With `Cc1nn(C(C)(C)C)c(C)c1/C=N/OC(=O)Nc1ccc(Cl)cc1`, the inhibition was 71.3% (active).

As to `COc1ccc(-c2nnc(NC(=O)c3ccc([N+](=O)[O-])o3)o2)c(OC)c1`, the inhibition is 49.5%.

`Oc1ccc2ccccc2c1N=Nc1ccccn1`: the inhibition was 95.8% (active).

In the case of `Cc1onc(-c2ccccc2Cl)c1C(=O)Nc1nnc(-c2ccc(Br)cc2)s1`, the inhibition is -22.4%.

For `COc1ccc(NS(=O)(=O)c2cccc(NC(=O)c3ccc(Cl)nc3)c2)cc1`, the inhibition was 42%.

As for `CC1=C(CO)C(=O)OC([C@@H](C)C2CC[C@H]3C4C[C@H]5O[C@]56[C@@H](O)C=CC(=O)[C@]6(C)C4CC[C@]23C)C1` (stereo not given in full), the inhibition is 89.9% (active).

`CC[n+]1c(/C=C/N(C)c2ccccc2)n(-c2ccccc2)c2ccc(-c3nc4ccccc4s3)cc21`: the inhibition was 102% (active).

As for `Cc1ccc(C)c(N=Nc2ccc(O)c3ncccc23)c1`, the inhibition was 42.5%.

In the case of `C=CCN1C(=O)/C(=C/c2ccc(OC(C)=O)c(OCC)c2[N+](=O)[O-])SC1=S`, the inhibition was 56.7% (active).

Regarding `Cn1cc(S(=O)(=O)N2CCc3ccccc32)cc1C(=O)Nc1ccc(Cl)cc1`, the inhibition was 24.7%.

Regarding `O=C1c2cccc(OCC(=O)N3CCCc4ccccc43)c2CCN1Cc1ccc(Br)cc1`, the inhibition was -77.8%.

For the compound `O=C(N/N=C/c1ccccn1)c1ccc(Cl)cc1`, the inhibition was -21.2%.

On to `O=C(CCCN1C(=O)/C(=C/c2cccs2)SC1=S)Nc1cccc(O)c1`, for which the inhibition is -2.9%.

Regarding `Nc1ccc(S(=O)(=O)Nc2nccc(/C=C/c3cccc(Br)c3)n2)cc1`, the inhibition was 36.8%.

As to `O=C1/C(=C/c2cccnc2)CCC/C1=C\c1cccnc1`, the inhibition is 104% (active).

On to `O=C(Oc1c(-c2ccccc2)c(=O)n2c3c(cccc13)CC2)c1ccc(F)cc1`, for which the inhibition is 49.3%.

`CN(C(=O)C(C)(C)C)c1ccc(OCC(=O)N2CCc3ccccc3C2)cc1`: the inhibition was 41.9%.

For `O=S(=O)(Nc1nc2ccccc2[nH]1)c1ccc(Cl)cc1`, the inhibition is -4.8%.

Turning to `CC1CC(C)CN(C(=O)/C=C/c2ccc([N+](=O)[O-])s2)C1` (stereo not given), the inhibition is 60.4% (active).

As for `CC(C)=CCc1c(O)cc2oc3c(CC=C(C)C)c(O)c(O)c(CC=C(C)C)c3c(=O)c2c1O`, the inhibition is 15.6%.

As for `Cc1cc(C)c(S(=O)(=O)/N=C2\C=C(NS(=O)(=O)c3ccccc3)C(=O)c3ccccc32)c(C)c1`, the inhibition is 94.9% (active).

As for `CS(=O)(=O)C1=NN2C(=N)/C(=C\c3ccc(OCCOc4ccccc4)cc3)C(=O)N=C2S1`, the inhibition is -28.3%.

For `O=C(Cc1ccc(Br)cc1)Nc1ncc([N+](=O)[O-])s1`, the inhibition was 23.8%.

As for `COc1ccc2c(c1)-c1c(ssc1=S)C(C)(C)N2`, the inhibition is 92.8% (active).

As for `CCOc1ccc(-c2nnc(NC(=O)c3ccc(OCC(C)C)c(OC)c3)o2)cc1`, the inhibition is 105% (active).

Regarding `O=C(c1cn(-c2ccccc2)nc1-c1ccccc1)n1nnc2ccccc21`, the inhibition is 27.6%.

In the case of `O=C(Nc1nnc(-c2ccc3c(c2)OCCO3)o1)c1ccc(Cc2ccccc2)cc1`, the inhibition is 105% (active).

In the case of `Oc1cc2c(cc1C(c1ccc(Cl)c(Cl)c1)N1CCCC1)OCO2` (stereo not given), the inhibition was -22.5%.

As for `Cc1cccc(C(=O)Nc2scc(CC(C)C)c2C(=O)O)c1`, the inhibition is -33.5%.

`Nc1ncnc(N2CCc3ccccc32)c1[N+](=O)[O-]`: the inhibition was 99.8% (active).

Turning to `CC(C)n1c(CN(C)Cc2ccccc2)nc2c1c(=O)n(C)c(=O)n2C`, the inhibition was 38.7%.

For the compound `COc1ccc2c(C#N)c3ccccn3c2c1`, the inhibition is 66.3% (active).
